# Several values for one entry are separate records, joined by “and”; a condition that tells them apart may be missing. Equal values may be shown once. Inconclusive results are not listed. Where a call stands in place of a potency, no number is given. A number with no mark means an inactive call. Activity calls are given as the source filed them. Calls follow the shape of the dose curve; as a rule, active = well fitted inhibition curve with a large enough effect; inconclusive = small, poorly fitted or top-dose-only effect; inactive = flat fitted curve, though single readings scatter.
# Test system: HaCat
# Experiment: Cytotoxic Profiling of Annotated Libraries Using Quantitative High-Throughput Screening (AID 1296008); also: nearly all actives have a fitted effect of over 60% in size
# Details: Five cell lines viability, CellTiter-Glo ATP luminescence, 48-72 h; max response: active compounds read low
# In short: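 Cells exposed to compounds for 48 or 72 hr at 37 degrees Celsius. Viability read as ATP-coupled luminescence with CellTiter-Glo after 10 min at room temperature.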
# Potency is read from the fitted curve at half-maximal effect.
Structure (SMILES),outcome,max response,Potency
CC(C)(S)[C@@H](N)C(=O)O,inactive,–,–
COc1cc2c(N3CCN(C(=O)Nc4ccc(OC(C)C)cc4)CC3)ncnc2cc1OCCCN1CCCCC1,–,3.85% and 0.506%,–
O=c1oc2cc(O)ccc2s1,inactive,–,–
NS(=O)(=O)c1cc(C(=O)O)c(NCc2ccco2)cc1Cl,–,-0.435% and 2.7%,–
CC(C)C[C@H](NC(=O)[C@H](Cc1ccccc1)NC(=O)c1cnccn1)B(O)O,–,–,188 nM (active)
C[C@@H](c1ncncc1F)[C@](O)(Cn1cncn1)c1ccc(F)cc1F,inactive,–,–
O=C(O)c1cn(-c2ccc(F)cc2)c2cc(N3CCNCC3)c(F)cc2c1=O,–,-14.9%,–
COc1cc(Nc2c(C#N)cnc3cc(OCCCN4CCN(C)CC4)c(OC)cc23)c(Cl)cc1Cl,–,–,841 nM (active) and 1.66 µM (active) and 2.31 µM (active)
CC(C)[N+]1(C)[C@@H]2CC[C@H]1CC(OC(=O)C(CO)c1ccccc1)C2 (some centres undefined),inactive,–,–
Cc1ccc(S(=O)(=O)NC(=O)NN2CC3CCCC3C2)cc1 (centres undefined),inactive,–,–
O=C(CCc1ccc(O)cc1)c1c(O)cc(O)cc1O,inactive,–,–
Cc1cccc(-c2[nH]ncc2-c2ccc3ncccc3n2)n1,inactive,–,–
CCCOc1ccc2nc(NC(=O)OC)[nH]c2c1,inactive,–,–
O=c1c(O)c(-c2ccc(O)cc2O)oc2cc(O)cc(O)c12,inactive,–,–
S=c1nc[nH]c2nc[nH]c12,–,–,14800 nM (active)
O=C1NC(=O)C(c2ccccc2[N+](=O)[O-])=C1Nc1ccc(O)c(Cl)c1,–,-25.3%,–
N=C(N=C(N)N)N1CCOCC1,inactive,–,–
O=c1c(O)c(-c2cc(O)c(O)c(O)c2)oc2cc(O)cc(O)c12,inactive,–,–
O=P(O)(O)C(O)(Cn1ccnc1)P(=O)(O)O,inactive,–,–
COc1cc(OC)c(C(=O)CCCN2CCCC2)c(OC)c1,–,4.83% and -3.89%,–
CC(C)c1ccc2c(c1)c(SC(C)(C)C)c(CC(C)(C)C(=O)O)n2Cc1ccc(Cl)cc1,–,-20.8%,–
Cc1cc(C2CCCCC2)n(O)c(=O)c1,–,–,23.7 µM (active) and 20.9 µM (active)
Cc1nc2n(c(=O)c1CCN1CCC(c3noc4cc(F)ccc34)CC1)CCCC2,–,2.05% and 3.62%,–
CN(C)CCCC1(c2ccc(F)cc2)OCc2cc(C#N)ccc21 (centres undefined),–,-6.25% and -3.5%,–
